GLD-1 TGE inh = GLD-1/TGE RNA complex disruptors, primary screen, biochemical, fluorescence polarization. purified GLD-1 + fluorescein TGE RNA. inhibition, % at 5.96 µM. 320,000 tested, 0.44% active. AID 2280, 2010;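 active means percent inhibition above a per-plate cutoff, the plate mean of test compounds plus 3 SD, cut at about 30% in these data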;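 further: 0% = DMSO wells with GLD-1 and probe and 100% = wells lacking GLD-1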
MEX-5 binding = MEX-5 zinc finger RNA-binding disruptors – biochemical, C. elegans, fluorescence polarization, MLPCN library, primary screen; activity score (negative = inhibition of binding), % at 10 µM; MEX-5/FITC-TCR2 RNA binding; stronger effect = lower value; Zinc finger protein mex-5 (Caenorhabditis elegans), Q9XUB2; 300,000 tested, 0.38% active; AID 1832, 2009;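 active means inhibition past about -25% in most replicates, and total fluorescence under double the plate's negative control median, limit read from the data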;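 further: 0% = DMSO and -100% = 5 µM competing unlabeled TCR2 RNA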
MCL1 BIM primary = inhibitors of MCL1 binding to BIM-BH3, primary screen, biochemical, fluorescence polarization. Induced myeloid leukemia cell differentiation protein Mcl-1 (Homo sapiens), Q07820. 320,000 tested, 0.68% active. AID 2057, 2009. inhibition, % at 10.9 µM. GST-MCL1 / FITC-Bim-BH3 fluorescence polarization;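 active means inhibition above the mean inhibition of all tested compounds plus 3 SD, set per campaign, cut at about 40% in these data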;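 further: 0% = DMSO wells and 100% = unlabeled Bim-BH3 peptide control; higher means more loss of mP so more displacement of Bim peptide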
BCLXL inh = inhibitors of human Bcl-xL, primary screen, biochemical, fluorescence polarization, HTS; Bcl-2-like protein 1 (Homo sapiens), Q07817; GST-Bcl-xL / FITC-Bim BH3 peptide fluorescence polarization; inhibition, % at 10.9 µM; 320,000 tested, 0.7% active;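 active means inhibition above the mean of all tested compounds plus 3 SD, cutoff set per campaign, cut at about 30% in these data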;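 further: 0% = DMSO wells and 100% = unlabeled Bim-BH3 peptide competitor; inhibitors lower millipolarization by displacing the labeled peptide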
EBV gp42 inh = Epstein-Barr virus gp42 inhibitors, primary screen, biochemical, uHTS, fluorescence polarization; Glycoprotein 42 (Epstein-Barr virus (strain AG876)), Q1HVG2; Fluorescence polarization binding assay, mP read-out; inhibition, % (tested at 21.74 µM); 220,000 tested, 0.42% active; in the data active means inhibition above about 50%
E coli Lon inh = inhibitors of E. coli Lon protease, primary screen, biochemical, fluorescence polarization; P0A9M0; purified E. coli Lon protease; inhibition, % at 7.94 µM; 360,000 tested, 0.42% active; AID 602123, 2011; in the data active means inhibition above about 13%, passing the limit was not always enough;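 further: 0% = enzyme with probe and DMSO and 100% = no enzyme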
Target sequence (P0A9M0 whole entry, looked up): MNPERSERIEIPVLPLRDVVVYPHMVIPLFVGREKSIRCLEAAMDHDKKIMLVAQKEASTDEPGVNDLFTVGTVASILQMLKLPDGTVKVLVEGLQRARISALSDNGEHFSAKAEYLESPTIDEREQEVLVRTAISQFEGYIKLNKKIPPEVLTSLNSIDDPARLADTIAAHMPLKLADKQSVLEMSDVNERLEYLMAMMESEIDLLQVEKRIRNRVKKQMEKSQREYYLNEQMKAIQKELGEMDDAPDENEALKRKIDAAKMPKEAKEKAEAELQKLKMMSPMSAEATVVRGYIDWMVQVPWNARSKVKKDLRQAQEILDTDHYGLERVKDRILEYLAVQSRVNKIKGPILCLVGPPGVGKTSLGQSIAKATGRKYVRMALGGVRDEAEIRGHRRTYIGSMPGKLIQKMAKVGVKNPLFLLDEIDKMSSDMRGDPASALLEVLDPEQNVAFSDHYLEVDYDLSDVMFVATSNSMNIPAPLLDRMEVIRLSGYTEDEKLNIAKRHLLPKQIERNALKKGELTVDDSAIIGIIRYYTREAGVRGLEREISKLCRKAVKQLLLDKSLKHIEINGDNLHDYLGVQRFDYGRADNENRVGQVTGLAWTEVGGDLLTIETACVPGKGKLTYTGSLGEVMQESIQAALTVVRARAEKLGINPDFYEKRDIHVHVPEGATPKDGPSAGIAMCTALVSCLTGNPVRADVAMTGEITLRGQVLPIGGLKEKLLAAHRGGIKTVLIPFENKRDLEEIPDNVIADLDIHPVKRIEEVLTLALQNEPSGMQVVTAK
* marks the source's active call; other numbers are inactive results; / = not tested or not shown; + = active, no number. An excerpt weighted towards active compounds, which were near 1.5% of everything screened.

SMILES | GLD-1 TGE inh | MEX-5 binding | MCL1 BIM primary | BCLXL inh | EBV gp42 inh | E coli Lon inh
COc1ccc(C(=O)C2CCCN(C(=O)CCc3scnc3C)C2)c(C)c1 (stereo unspecified) | 5 | -2 | 0 | 2 | 2 | 0
O=C(c1cccs1)[C@@H]1[C@@H]2C(=O)N(Cc3ccc4c(c3)OCO4)C(=O)[C@@H]2C2c3ccccc3C=CN21 (stereo partly specified) | 39* | -1 | 43* | 48* | 11 | /
CC(C)c1ccc(-n2cnn(-c3ncccc3[N+](=O)[O-])c2=O)cc1 | 1 | -2 | 9 | 4 | 0 | -1
CCOc1ccc(CN(C)c2ccc(S(=O)(=O)N3CCN(C)CC3)cc2[N+](=O)[O-])cc1OC | 1 | / | 2 | 4 | / | 0
COc1cc(/C=c2\sc3nc(-c4ccncc4)nn3c2=O)ccc1OC(C)=O | / | / | / | / | 37 | /
Cc1cc(C(=O)NNC(=O)CCCCC(=O)NNC(=O)c2cc(C)[nH]n2)n[nH]1 | 7 | -37* | 11 | -1 | 2 | -10
COC(=O)c1c(NC(=O)CC2Nc3ccccc3NC2=O)sc(C)c1C (stereo unspecified) | -17 | -32* | -4 | 0 | -8 | -21
O=S(=O)(c1ccc2c(c1)CCCN2)N1CCCC1 | 5 | / | 11 | 6 | / | -5
CCOc1ccc(N2CC(C(=O)Nc3cccnc3)CC2=O)cc1 (stereo unspecified) | 3 | 1 | 5 | 2 | / | -8
Fc1cc(Br)ccc1Nc1nc2ccccc2n2nnnc12 | -3 | -1 | -4 | 1 | -22 | -68
O=C(ONc1ccc(N=NC(=O)c2ccccc2O)cc1)c1ccccc1 | 8 | -1 | 23 | 12 | 89* | 9
COc1cccc(C2c3c(oc4ccccc4c3=O)C(=O)N2Cc2ccco2)c1 (stereo unspecified) | -5 | -48* | -10 | -3 | / | -1
COc1ccc(-c2cn[nH]c2-c2ccc(OCC(=O)NN)cc2O)cc1 | / | -11 | / | / | / | 3
O=C(CSc1nnc(-c2ccncc2)n1CC1CCCO1)Nc1nccs1 (stereo unspecified) | 47* | 1 | 2 | -2 | -4 | 2
COc1ccc2cc(C(C)C(=O)Nc3cccc(S(=O)(=O)N(C)C)c3)ccc2c1 (stereo unspecified) | -1 | 2 | -6 | 0 | / | 19
NC(=S)NN=C(c1ccc(Br)cc1)C1CC1 | / | / | / | / | / | 1
Cc1ccc(S(=O)(=O)N(C)C[C@H]2Oc3cc(C#Cc4ccccc4)ccc3S(=O)(=O)N([C@H](C)CO)C[C@@H]2C)cc1 | / | / | / | / | / | -10
COc1ccc(-n2c(O)c(/C=N/NS(=O)(=O)c3ccc(C)c([N+](=O)[O-])c3)c3ccccc3c2=O)cc1OC | -33 | 7 | -96 | 41* | -35 | -166
CCN1/C(=C/C(C)=C/c2sc3ccccc3[n+]2CC)Sc2ccccc21 | + | 5 | 17 | 33* | -41 | 4
O=C(NCc1cccc(F)c1)c1cccc2c1C(=O)c1ccc(N3CCC(Cc4ccccc4)CC3)cc1S2(=O)=O | 137* | / | / | / | / | 39*
Cc1ccc(-c2nc3s/c(=C\c4ccco4)c(=O)n3n2)cc1 | 7 | -1 | 18 | 9 | -32 | -12
NC(=O)[C@@H]1[C@@H]2C(=O)N(c3ccc(F)cc3)C(=O)[C@@H]2[C@H]2C=Cc3ccccc3N21 | 20 | -7 | 32 | 34* | 32 | 2
COc1cccc(CCN2C(=O)C(=O)N([C@@H](CNCc3ccccc3)Cc3ccccc3F)C[C@@H]2C(C)(C)C)c1 | 181* | / | 6 | 5 | / | /
CC(C)C(NC(=O)/C(=C\c1ccco1)NC(=O)c1ccco1)C(=O)O (stereo unspecified) | 13 | -2 | 8 | 13 | / | -2
CN(CC(=O)Nc1ccccc1Cl)C1CCS(=O)(=O)C1 (stereo unspecified) | 3 | / | 3 | 36* | / | 3
CCOCCCNc1nc2nc3ccc(C)cn3c(=O)c2cc1C(=O)NCC1CCCO1 (stereo unspecified) | -1 | -34* | 2 | 8 | -11 | -2

High-throughput results as filed in PubChem.
